Screens as filed in PubChem BioAssay.
ELG1 DNA repair = inhibitors of ELG1-dependent DNA repair in HEK293T cells. HEK293T ELG1-luciferase reporter, luminescence, 16 h; DNA damage induced by 5-fluorouridine. Potency, µM (highest dose often 46.1 µM), hits mostly inhibitors. hit rate 2.3% among 330,000. AID 504467; further: nearly all actives have a fitted effect of over 55% in size
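In this reporter screen, reduction of luminescence relative to DMSO vehicle indicated activity. Compounds and 5-fluorouridine were added together to 2,000 cells per well, incubated for 16 hr at 37 °C, then developed with ONE-Glo.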
RORg inh = blocks mouse ROR gamma transcriptional activity. P51450. AID 2551. hit rate 5.4% among 310,000. Drosophila S2 Gal4-RORgamma UAS-luciferase reporter, 20 h. Potency, µM (highest dose often 53.6 µM), most hits filed as inhibitors; further: nearly all actives have a fitted effect of over 60% in size
Target sequence (P51450 whole entry, looked up, the tested form may be a part): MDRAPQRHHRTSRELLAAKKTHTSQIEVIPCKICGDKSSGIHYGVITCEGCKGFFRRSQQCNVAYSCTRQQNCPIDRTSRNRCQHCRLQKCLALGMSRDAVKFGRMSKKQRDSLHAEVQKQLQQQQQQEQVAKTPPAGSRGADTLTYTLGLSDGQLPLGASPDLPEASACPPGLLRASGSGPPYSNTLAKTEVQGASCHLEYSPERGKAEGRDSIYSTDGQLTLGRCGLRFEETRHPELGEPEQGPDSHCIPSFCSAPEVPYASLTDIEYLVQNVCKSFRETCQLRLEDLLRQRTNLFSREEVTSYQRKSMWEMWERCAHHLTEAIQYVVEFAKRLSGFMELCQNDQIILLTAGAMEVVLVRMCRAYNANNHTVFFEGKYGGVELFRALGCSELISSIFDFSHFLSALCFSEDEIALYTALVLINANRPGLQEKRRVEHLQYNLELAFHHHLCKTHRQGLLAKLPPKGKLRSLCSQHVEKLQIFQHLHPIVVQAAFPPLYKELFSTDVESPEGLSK
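Luciferase reporter read in Schneider cells carrying Gal4-RORγ (mouse) and UAS-Photinus luciferase; cells given compound 1 h before 700 uM copper sulfate induction, then incubated 20 h at ambient temperature.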
DT40 TDP1 no CPT = qHTS for Inhibitors of human tyrosyl-DNA phosphodiesterase 1 (TDP1): qHTS in cells in absence of CPT; DT40 Tdp1-/- hTDP1 cells, no CPT, ATP luminescence, 48 h; Potency, µM (doses to about 46.2 µM), usual class: inhibitors; hit rate 15% among 420,000; further: nearly all actives have a fitted effect of over 55% in size
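Chicken DT40 Tdp1-/- cells stably complemented with human TDP1 were seeded at 400 cells/well with DMSO in place of 20 nM camptothecin. After compound pinning, cells grew at least 48 hr at 37 °C; viability read by CellTiter-Glo luminescence.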
12-LOX inh = blocks human arachidonate 12S-lipoxygenase. purified 12hLO, xylenol orange hydroperoxide absorbance. Potency, µM (titrated, usually from 108 µM), most hits filed as inhibitors. hit rate 1.1% among 580,000. AID 1671190
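Hydroperoxide product was detected by ferrous iron/xylenol orange as the 573 to 405 nm absorbance ratio. Arachidonic acid at 40 uM (final) was turned over for 30 min at room temperature by 150 nM human 12hLO, pH 7.0 Hepes buffer, after 15 min compound preincubation.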
DT40 TDP1 CPT = growth inhibition of DT40 Tdp1-/-;hTDP1 cells with camptothecin (screen for TDP1 inhibitors); chicken DT40 Tdp1-/-;hTDP1 cells + 20 nM CPT, ATP luminescence, 48 h; Potency, µM (top dose mostly 46.2 µM), most hits filed as inhibitors; hit rate 12% among 420,000; AID 686979; further: nearly all actives have a fitted effect of over 55% in size
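Chicken DT40 Tdp1-/- cells stably complemented with human TDP1 were seeded at 400 cells/well in medium containing 20 nM camptothecin, exposed to pin-transferred compounds, and grown at 37 °C for at least 48 hr. Viability was read as ATP luminescence.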
VP16 counter = inhibits Gal4-VP16 luciferase reporter, ROR gamma counter-screen; hit rate 3.5% among 310,000; Potency, µM (highest dose often 53.6 µM), usual class: inhibitors; Drosophila S2 Gal4-VP16 UAS-luciferase, luminescence, 20 h;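 further: Gal4-VP16 expression switched on by copper sulfate through the metallothionein promoter; nearly all actives have a fitted effect of over 50% in size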
Each line names hits and unclear results; the compound was inactive in the other large screens. Sampled rows, rich in hits. Any-hit rate of the full collection: about 15%. The call rests on the fitted dose curve; in most records, active means well fitted curve in the direction sought with a large enough effect; inconclusive means small, poorly fitted or top-dose-only effect, or another doubt; inactive means no such curve, though single readings can be large; an effect the other way counts as inactive or inconclusive.

Cn1c(=O)oc2cc(S(=O)(=O)NCCCN3CCCC3=O)ccc21	none
O=[N+]([O-])c1cc2no[n+]([O-])c2cc1N1CCCCC1	DT40 TDP1 no CPT 0.92µM, 12-LOX inh inconclusive, DT40 TDP1 CPT 0.581µM (no result: ELG1 DNA repair, RORg inh, VP16 counter)
CC(=O)C1=CCC(c2ccccc2)N(S(=O)(=O)c2ccccc2C)C1 (centres undefined)	DT40 TDP1 no CPT 20.6µM, DT40 TDP1 CPT inconclusive (no result: ELG1 DNA repair, RORg inh, VP16 counter)
CC(=O)c1cccc(NC(=O)COC(=O)c2ccc(S(C)(=O)=O)c([N+](=O)[O-])c2)c1	ELG1 DNA repair inconclusive, RORg inh inconclusive, DT40 TDP1 no CPT 10µM, DT40 TDP1 CPT 6.31µM
Cn1cnnc1-c1ccc(NS(=O)(=O)c2ccc3c(c2)CCC3)cc1	12-LOX inh 28.2µM (no result: ELG1 DNA repair, RORg inh, DT40 TDP1 no CPT, DT40 TDP1 CPT, VP16 counter)
O=C(/C=C/c1cccc2ccccc12)NC1CCCCC1	none (no result: ELG1 DNA repair, RORg inh, DT40 TDP1 no CPT, DT40 TDP1 CPT, VP16 counter)
Brc1cccc(-c2nnc(SCc3ccon3)n2-c2ccccc2)c1	DT40 TDP1 no CPT 15µM, DT40 TDP1 CPT inconclusive
CN(Cc1ccc(Cl)cc1)C(=O)C1CCN(c2ccc(C(F)(F)F)cn2)CC1	none (no result: ELG1 DNA repair, RORg inh, DT40 TDP1 no CPT, DT40 TDP1 CPT, VP16 counter)
CCOC(=O)c1ccc(NS(=O)(=O)c2ccc3c(c2)OCCO3)cc1	DT40 TDP1 no CPT 29.1µM, DT40 TDP1 CPT 13µM (no result: ELG1 DNA repair, RORg inh, VP16 counter)
COc1ccc2oc(=O)c(-c3nnc(NCc4ccco4)s3)cc2c1	ELG1 DNA repair inconclusive, DT40 TDP1 no CPT 3.7µM, DT40 TDP1 CPT 5.8µM
O=C1CCN(Cc2ccccc2)CCN1[C@H](CO)Cc1ccccc1	none
O=C(Cn1ncc2c3ccccc3n(Cc3ccccc3F)c2c1=O)NC1CCCCCC1	DT40 TDP1 no CPT 15µM, DT40 TDP1 CPT 7.3µM (no result: ELG1 DNA repair, RORg inh, VP16 counter)
COc1ccc(N2CC(O)=C(c3nc(-c4ccccc4)cs3)C2=N)cc1	DT40 TDP1 no CPT 21µM, DT40 TDP1 CPT inconclusive
Cc1nc(-c2coc3cc(O)c(C)cc3c2=O)cs1	ELG1 DNA repair inconclusive, DT40 TDP1 no CPT inconclusive, VP16 counter inconclusive
Cc1ccc(S(=O)(=O)Nc2ccc3c(c2)nc2n3CCN(Cc3ccccc3)C2)cc1	ELG1 DNA repair inconclusive, DT40 TDP1 no CPT inconclusive, DT40 TDP1 CPT 16µM
O=C(Nc1ccc2c(c1)OCCO2)c1oc2ccccc2c1NC(=O)C1CC1	ELG1 DNA repair inconclusive, DT40 TDP1 no CPT inconclusive, DT40 TDP1 CPT inconclusive
Cc1ccc(Cc2c(C3CCCCC3)nc3c4ccccc4ccn23)cc1	DT40 TDP1 no CPT 23.1µM, 12-LOX inh inconclusive, DT40 TDP1 CPT inconclusive (no result: ELG1 DNA repair, RORg inh, VP16 counter)
CCn1nc(NC(=O)c2ccncc2)c2cc3ccc(C)cc3nc21	ELG1 DNA repair inconclusive
O=C(Nc1ccccc1OC(F)F)c1ccc(Br)o1	none
CC(Sc1nnc2c(Cl)cc(C(F)(F)F)cn12)C(=O)c1ccccc1 (centres undefined)	none (no result: ELG1 DNA repair, RORg inh, DT40 TDP1 no CPT, DT40 TDP1 CPT, VP16 counter)
COc1ccc(NC(=O)c2cc3c(N4CCSCC4)nc(C)cn3n2)cc1OC	none (no result: ELG1 DNA repair, RORg inh, DT40 TDP1 no CPT, DT40 TDP1 CPT, VP16 counter)
COc1ccc(NC(=S)Nc2cc(-c3ccccc3)[nH]n2)cc1Cl	ELG1 DNA repair inconclusive, RORg inh 2.82µM, DT40 TDP1 no CPT inconclusive, 12-LOX inh inconclusive, DT40 TDP1 CPT 22.4µM, VP16 counter 2µM
O=C(c1cccs1)c1cn(CC(=O)N2CCc3ccccc3C2)c2ccccc12	DT40 TDP1 no CPT inconclusive, DT40 TDP1 CPT 23µM
COc1ccc(CCC(=O)Oc2ccc3c(c2)OCO3)cc1	none (no result: ELG1 DNA repair, RORg inh, DT40 TDP1 no CPT, DT40 TDP1 CPT, VP16 counter)
Cc1ccccc1C1N(c2nccs2)C(=O)C2CCCN21 (centres undefined)	RORg inh inconclusive, VP16 counter inconclusive
Cn1c(SCc2coc(-c3cccs3)n2)nnc1-c1ccccc1F	none (no result: ELG1 DNA repair, RORg inh, DT40 TDP1 no CPT, DT40 TDP1 CPT, VP16 counter)
Cc1ccc(Sc2ccc(/C=C3/C(=O)NN(c4ccccc4)C3=O)o2)cc1	DT40 TDP1 no CPT 16µM, 12-LOX inh inconclusive, DT40 TDP1 CPT inconclusive
Cc1nc2nc3ccn(CCCN(C)C)c(=O)c3c(-c3ccccc3)n2n1	none (no result: ELG1 DNA repair, RORg inh, DT40 TDP1 no CPT, DT40 TDP1 CPT, VP16 counter)
